High-throughput results as filed in PubChem.
IMPase cell inh: qHTS Assay for Identifying the Cell-Membrane Permeable IMPase Inhibitors | Inositol monophosphatase 1 (Rattus norvegicus), P97697 | CHO-M1 cells, IP1 accumulation, HTRF TR-FRET ratio | inhibition (IP1 accumulation), % at 46.1 µM | 120,000 tested, under 10 active; active = well fitted curve in the direction sought with a large enough effect in the signal ratio, not every such curve was filed as active; inconclusive = small, poorly fitted or top-dose-only effect, or a change in a side signal; inactive = no such curve, though single readings can be large or run the other way; the % refers to the signal ratio;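 also: cells stimulated with carbachol in lithium chloride buffer; plate controls were DMSO basal wells for no effect and reference inhibitor wells for full effect; higher means more IMPase inhibition seen as more IP1 and lower FRET ratio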
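Measured: the HTRF emission ratio (665/620 nm) plus the 620 nm donor channel, each fitted to the Hill equation to give AC50. Cells were CHO-M1 given compounds up to 46 uM and a 30 min carbachol stimulation at 37C.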
PNC assembly inh: High Content Assay for Compounds that inhibit the Assembly of the Perinucleolar Compartment; 140,000 compounds, 3.1% hits; PC3M PTB-GFP, PNC prevalence imaging, 16 h; stronger effect = lower value; activity change (PNC), negative = inhibition, % at 10 µM;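 active = readout at or below -70, meaning at least 70% loss of cells showing the perinucleolar compartment, a nuclear body marking cancer cells; inconclusive = readout between -30 and a set limit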;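 also: plate controls were DMSO wells for no effect and camptothecin positive control wells for full effect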
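Compounds are pinned in duplicate onto adhered PC3M cells stably expressing GFP-tagged PTB and incubated 16 h at 37 C. Cells are then fixed, nuclei stained with Hoechst, and PNC-positive cells counted.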
IMPase Li inh: qHTS Assay for Identifying the Cell-Membrane Permeable IMPase Inhibitors: Potentiation with Lithium; 210,000 compounds, 0.35% hits; CHO-M1 cells, IP1 TR-FRET (IP-One), carbachol + lithium; Potency, µM (top dose mostly 59.4 µM), without a hit: top-dose activity, negative = IMPase inhibition, most hits filed as inhibitors; active = well fitted curve in the direction sought with a large enough effect; inconclusive = small, poorly fitted or top-dose-only effect, or another doubt; inactive = no such curve, though single readings can be large; an effect the other way counts as inactive or inconclusive;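 also: IP1 builds up when IMPase is blocked and the TR-FRET signal falls; potency is read from the fitted curve at half-maximal effect; plate controls were basal vehicle for no effect and high inhibitor control for full effect; nearly all actives have a fitted effect of over 50% in size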
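CHO cells stably expressing M1 receptor (2000/well, cultured 16–30 h) treated 30 min at 37C with compound plus low lithium. Cytosolic IP1 by TR-FRET (665/620 ratio and 620 channel) after 10 min lysis; AC50 by Hill fit.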
HPGD block: qHTS Assay for Inhibitors of HPGD (15-Hydroxyprostaglandin Dehydrogenase); Potency, µM, for inactives: at the highest dose activity change, negative = inhibition, hits mostly inhibitors; 150,000 compounds, 4.3% hits; purified HPGD, NADH fluorescence kinetic, PGE2 substrate; 15-hydroxyprostaglandin dehydrogenase [NAD(+)] (Homo sapiens), P15428; also: potency is read from the fitted curve at half-maximal effect
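NADH formation kinetics: reaction with 30 uM PGE2 and 1 mM NAD+ (final), 20 nM enzyme, Tris-HCl pH 8 with Tween 20, after 15 min compound preincubation at room temperature. Fluorescence change, last versus first of five reads.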
ALDH1A1 inh: qHTS Assay for Inhibitors of Aldehyde Dehydrogenase 1 (ALDH1A1). Aldehyde dehydrogenase 1A1 (Homo sapiens), P00352. Purified ALDH1A1, NADH fluorescence, propionaldehyde substrate. Potency, µM (doses to about 75.3 µM), inactives show at the highest dose activity, negative = inhibition, usual class: inhibitors. 220,000 compounds, 7.3% hits;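 also: potency is read from the fitted curve at half-maximal effect; plate controls were no enzyme wells and a reference inhibitor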
12-hLO inh: qHTS Assay for Inhibitors of 12-hLO (12-human lipoxygenase). AID 1452, 2008. Polyunsaturated fatty acid lipoxygenase ALOX12 (Homo sapiens), P18054. purified 12-hLO, xylenol orange hydroperoxide absorbance. 150,000 compounds, 0.12% hits. Potency, µM (titrated, usually from 57.1 µM), inactives show at the highest dose activity change, negative = inhibition, hits mostly inhibitors; active = well fitted curve in the direction sought with a large enough effect; inconclusive = small, poorly fitted or top-dose-only effect, or another doubt; inactive = no such curve, though single readings can be large; an effect the other way counts as inactive or inconclusive; also: potency is read from the fitted curve at half-maximal effect; nearly all actives have a fitted effect of over 55% in size
Target sequence (P18054 whole entry, looked up): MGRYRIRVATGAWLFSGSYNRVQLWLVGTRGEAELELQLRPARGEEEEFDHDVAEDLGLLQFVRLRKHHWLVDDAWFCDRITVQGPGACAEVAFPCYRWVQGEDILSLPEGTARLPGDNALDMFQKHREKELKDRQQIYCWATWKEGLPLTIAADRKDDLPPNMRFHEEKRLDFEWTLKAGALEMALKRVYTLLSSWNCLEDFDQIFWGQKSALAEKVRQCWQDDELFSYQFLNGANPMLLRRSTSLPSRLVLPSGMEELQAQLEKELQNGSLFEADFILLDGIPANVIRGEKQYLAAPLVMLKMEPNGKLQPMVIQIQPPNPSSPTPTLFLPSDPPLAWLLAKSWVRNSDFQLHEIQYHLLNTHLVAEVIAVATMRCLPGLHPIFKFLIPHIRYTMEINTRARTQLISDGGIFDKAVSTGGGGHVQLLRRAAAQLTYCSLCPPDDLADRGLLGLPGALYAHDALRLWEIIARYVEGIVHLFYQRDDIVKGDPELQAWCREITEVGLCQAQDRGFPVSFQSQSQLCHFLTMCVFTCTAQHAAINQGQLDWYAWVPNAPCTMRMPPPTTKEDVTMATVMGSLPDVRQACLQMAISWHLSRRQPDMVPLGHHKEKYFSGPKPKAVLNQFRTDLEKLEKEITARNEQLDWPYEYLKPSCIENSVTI
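150 nM 12hLO, 25 mM Hepes pH 7.0 + 0.01% Triton X-100; cpd preinc 15 min RT; 40 uM arachidonic acid, 30 min RT; Fe-XO 30 min; A573/A405 ratio as read-out.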
Active calls of the source: *; ? = inconclusive; . = not tested or not shown; ! = not confirmed by another sample; [ ] = dose if it differs, or a comment. This is a sample that favours compounds with a hit; in the whole collection about 11% have one here. Unless noted, calls follow the shape of the dose curve; as a rule, active = well fitted inhibition curve with a large enough effect (not every such curve was filed as active); inconclusive = small, poorly fitted or top-dose-only effect, or another doubt; inactive = no such curve, though single readings can be large or run the other way. Unless noted, % is scaled to controls: 0 for no effect and ±100 for the full control effect.

SMILES | IMPase cell inh | PNC assembly inh | IMPase Li inh | HPGD block | ALDH1A1 inh | 12-hLO inh
O=C(O)COc1ccccc1C1C2C(=O)N(c3ccccc3)C(=O)C2ON1c1ccccc1 (stereo not given) | -1.3 | 25.2 | 4.2%[38.3 µM] | -5.7% | 25.1µM* | -5.4%
COc1ccc(-n2nc(C(=O)NCc3ccco3)c3c4ccccc4n(C)c3c2=O)cc1 | . | -13.4 | ? | ? | ? | 2.9%
ON1C(c2ccc(Cl)cc2Cl)N(O)[C@H]2CCCC[C@H]21 (stereo not given in full) | -5.7 | ? | 1.8%[38.3 µM] | -16.9% | 1.8% | -5.9%
O=C1/C(=C/c2ccc(N3CCCC3)cc2)NC(=S)N1C1CC1 | 5.4 | 45.1 | 50.8%[38.3 µM] | -6.5% | 15.8µM* | -28.7%
COc1cccc(-c2cc(C(=O)N3CCCCC3C)no2)c1 (stereo not given) | 6.7 | 55.7 | -7.1%[38.3 µM] | 15.8µM* | -12.5% | -3.3%
CCC(C)NS(=O)(=O)c1ccc(NC(=O)c2cccs2)cc1 (stereo not given) | . | . | 0.3% | . | 9.6% | .
CCN(CC)c1ccc(C(NC(C)=O)NC(C)=O)cc1 | 5.2 | -4.2 | 9.0%[38.3 µM] | -14.8% | 14.1µM* | -0.7%
CC(C)(C)c1ccc(-c2csc(NNC3=NCCCCC3)n2)cc1 | 8.7 | 30.5 | 35.5%[38.3 µM] | -12.9% | -15.4% | -0.3%
CN1c2ccccc2C(C)(C)C12CC(c1cccc(S(=O)(=O)N3CCCC3)c1)=NO2 (stereo not given) | . | -117.0* | 0.4% | -20.8% | -10.4% | 1.0%
CCCOc1ccccc1Cn1c(=O)sc2ccccc21 | 1.9 | . | . | . | . | .
CN1CCc2nc(NC(=O)c3cccc(S(=O)(=O)N4CCc5ccccc54)c3)sc2C1 | 4.3 | -11.3 | 37.6%[38.3 µM] | -13.1% | 12.6µM* | 17.4%
CNC(=O)c1cc2cc(OC)ccc2oc1=O | -12.4 | 48.7 | 10.9%[38.3 µM] | ? | ? | 5.4%
O=C(NC(=S)Nc1ccc(Cc2ccncc2)cc1)c1ccccc1Cl | 3.2 | 54.8 | . | . | ? | 0.5%
N#CCc1c(C#N)c(N)nc(N2CCCC(O)C2)c1C#N (stereo not given) | . | . | 4.6% | . | 3.55µM* | .
N#CCc1ccc(NS(=O)(=O)c2ccc(N3CCCC3=O)cc2)cc1 | -3.5 | 1.3 | 1.3% | -5.2% | 14.1µM* | -1.6%
O=c1c2ccccc2nc(SCc2ccccc2)n1Cc1ccco1 | 10.3 | 5.3 | 10.8%[38.3 µM] | -24.6% | 20µM* | -11.1%
O=c1c(-c2ccccc2)nc2cnc(Oc3ccccc3)nc2n1Cc1cccs1 | . | . | 8.3% | -23.2% | ? | -9.0%
CCN(Cc1ccccc1)C(=O)CSc1ccccc1C(=O)O | . | . | 2.0% | . | ? | .
O=C1S/C(=C\C=C\c2ccco2)C(=O)N1c1ccc(O)cc1 | 7.4 | -29.2 | 17.5% | -13.3% | 17.8µM* | ?
COC(=O)N/N=C/c1ccc(-c2ccc(C)c(Cl)c2)o1 | 14.4 | 3.3 | -9.0% | 14.1µM* | -11.3% | -5.4%
CCOc1cc(/C=C2\N=C(SCC)SC2=O)cc([N+](=O)[O-])c1OC(C)=O | 9.3 | ? | 1.7%[38.3 µM] | 12.6µM* | 31.6µM* | -18.1%
COc1cccc(-c2cc(C(=O)O)no2)c1 | -6.3 | -1.1 | 14.2%[38.3 µM] | 5.62µM* | 0.562µM* | -1.0%
O=C(CCSc1nnc2ccc3ccccc3n12)Nc1ccc(F)cc1 | ? | -15.7 | 11.2µM* | ? | ? | -3.5%
COc1cc(OC)c2c(c1)OC1Cc3cc(OC)c(OC)cc3C2O1 (stereo not given) | . | . | -18.3% | -6.6% | 1.9%[13.5 µM] | -1.0%[11.4 µM]
O=C(NCc1ccco1)c1cccnc1-c1nc2ccccc2s1 | -1.6 | -10.9 | 28.7%[38.3 µM] | 15.8µM* | 8.91µM* | -16.2%
CCc1nnc(NS(=O)(=O)c2ccc(N=Cc3c(C)[nH]n(-c4cccc(Cl)c4)c3=O)cc2)s1 | -6.8 | ? | 8.7% | 12.6µM* | ? | 22.1%
CC(C)c1ccc(NC(=O)c2csnn2)cc1 | ? | -18.5 | 10.7%[38.3 µM] | ? | 17.8µM* | 0.9%
